Experimental data from paper PMC5540273 (PLoS ONE, 2017).
Where “and” joins values, the source holds several entries; their conditions need not be identical. Equal entries are not always repeated. Where two headings read alike, the source gives them in different places.

Legend:
SBK1 = settings: concentration: 1 μM, replicates: in singlicate, n = 1
SGK2 = settings: concentration: 1 μM, replicates: in singlicate, n = 1
SGK3 = settings: concentration: 1 μM, replicates: in singlicate, n = 1
SGK = settings: concentration: 1 μM, replicates: in singlicate, n = 1
SIK2 = settings: concentration: 1 μM, replicates: in singlicate, n = 1
SIK = settings: concentration: 1 μM, replicates: in singlicate, n = 1
SLK = settings: concentration: 1 μM, replicates: in singlicate, n = 1
SNARK = tested on: T1, SNARK; settings: concentration: 1 μM, replicates: in singlicate, n = 1
T1 construct: gene NUAK2

SNRK = settings: concentration: 1 μM, replicates: in singlicate; n = 1
SRC = settings: concentration: 1 μM, replicates: in singlicate, n = 1
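Note: KINOMEscan kinase panel screen.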

Compound | %Inh (SBK1) | %Inh (SGK2) | %Inh (SGK3) | %Inh (SGK) | %Inh (SIK2) | %Inh (SIK) | %Inh (SLK) | %Inh (SNARK) | %Inh (SNRK) | %Inh (SRC) | %Inh (SBK1; 1 µM) | %Inh (SGK2; 1 µM) | %Inh (SGK3; 1 µM) | %Inh (SGK; 1 µM) | %Inh (SIK2; 1 µM) | %Inh (SIK; 1 µM) | %Inh (SLK; 1 µM) | %Inh (SNARK; 1 µM) | %Inh (SRC; 1 µM)
Fc1cccc(COc2ccc(Nc3ncnc4nn5ccccc5c34)cc2Cl)c1 [GW689066] | 2% | 0% | 0% | 0% | 0% | 0% | 2% | 0% | 0% | 0% | – | – | – | – | – | – | – | – | –
CCCc1ccc(S(=O)(=O)NC2CCN(c3ccnc(Nc4ccc(OC)cc4)n3)C2)cc1 (stereo not drawn) [GSK1379737] | 100% | 6% | 0% | 0% | 0% | 0% | 15% | 0% | 0% | 0% | – | – | – | – | – | – | – | – | –
O=C(Nc1ccccc1F)NC1CCN(c2ccnc(Nc3ccc(F)cc3)n2)C1 (stereo not drawn) [GSK1379722] | 21% | 0% | 0% | 0% | 0% | 0% | 5% | 0% | 0% | 0% | – | – | – | – | – | – | – | – | –
Cl.c1ccc(Cn2ncc3cc(Nc4ncnc5ccccc45)ccc32)cc1 [GW273749] | 7% | 0% | 0% | 0% | 0% | 0% | 0% | 10% | 0% | 10% | – | – | – | – | – | – | – | – | –
COc1ccc(-c2oc3ncnc(N)c3c2-c2ccc(OC)cc2)cc1 [SB-589132] | 0% | 5% | 0% | 9% | 2% | 1% | 20% | 0% | 0% | 40% | – | – | – | – | – | – | – | – | –
Cl.c1ccc(Cn2ccc3cc(Nc4ncnc5ccccc45)ccc32)cc1 [GW275568] | 0% | 0% | 46% | 0% | 2% | 0% | 32% | 35% | 14% | 4% | – | – | – | – | – | – | – | – | –
Cc1ccc(NC(=O)c2cccc(C#N)c2)cc1-c1ccc(C(=O)Nc2ccncc2)cc1 [GSK1398463] | 0% | 10% | 2% | 0% | 15% | 0% | 0% | 0% | 17% | 26% | – | – | – | – | – | – | – | – | –
Nc1nc(-c2ccccn2)c(-c2ccnc3ccccc23)s1 [GW548057] | 0% | 0% | 6% | 0% | 0% | 0% | 7% | 0% | 0% | 12% | – | – | – | – | – | – | – | – | –
COc1ccc(NC(=O)c2ccc(-c3cc(-c4nnc(C)o4)ccc3C)cc2)cc1 [GW595885] | 26% | 2% | 0% | 1% | 0% | 0% | 10% | 0% | 0% | 0% | – | – | – | – | – | – | – | – | –
C[C@H]1CC[C@@H](C(=O)Nc2ccccc2)CN1c1cc(-c2ccc3c(N)n[nH]c3c2)nc(N)n1 [GSK2283293] | 9% | 0% | 7% | 0% | 0% | 0% | 0% | 7% | 0% | 0% | – | – | – | – | – | – | – | – | –
COc1ccc(Nc2nccc(N3CCC(NC(=O)c4cccc(NC(C)=O)c4)C3)n2)cc1 (stereo not drawn) [GSK1379732] | 21% | 3% | 3% | 15% | 0% | 0% | 6% | 3% | 0% | 0% | – | – | – | – | – | – | – | – | –
Fc1cccc(COc2ccc(Nc3ncnc4sc(-c5ccc[nH]5)cc34)cc2Cl)c1 [GW707818] | 0% | 0% | 19% | 0% | 0% | 0% | 24% | 15% | 1% | 0% | – | – | – | – | – | – | – | – | –
Oc1ccc2ncnc(Nc3ccc(OCc4ccccc4)cc3)c2c1 [GI262866] | 5% | 0% | 0% | 6% | 0% | 0% | 1% | 0% | 0% | 0% | – | – | – | – | – | – | – | – | –
C[C@@H]1CCN(C(=O)CO)C[C@@H]1N(C)c1ncnc2[nH]ccc12 | 0% | 0% | 1% | 0% | 0% | 10% | 0% | 10% | 3% | 6% | – | – | – | – | – | – | – | – | –
O=C(c1ccc(-c2cc(-c3c[nH]nc3-c3ccccn3)ccn2)cc1)N1CCCC1 [GW792479] | 0% | 8% | 0% | 0% | 12% | 19% | 3% | 0% | 0% | 17% | – | – | – | – | – | – | – | – | –
O=C(Nc1ccccc1)Nc1ccc(Oc2ccc3nccn3n2)cc1 | 0% | 0% | 3% | 0% | 0% | 0% | 20% | 0% | 0% | 0% | – | – | – | – | – | – | – | – | –
NC(=O)c1sc(-n2cnc3ccccc32)cc1OCc1ccccc1F [GSK1024306] | 21% | 0% | 0% | 4% | 0% | 4% | 63% | 29% | 0% | 14% | – | – | – | – | – | – | – | – | –
c1ccc(-c2ccc3c(-c4ccnc(Nc5ccc6c(c5)OCCO6)n4)cnn3n2)cc1 [GW818941] | 7% | 0% | 8% | 12% | 10% | 3% | 20% | 4% | 0% | 0% | – | – | – | – | – | – | – | – | –

Compound | %Inh (SBK1) | %Inh (SGK2) | %Inh (SGK3) | %Inh (SGK) | %Inh (SIK2) | %Inh (SIK) | %Inh (SLK) | %Inh (SNARK) | %Inh (SNRK) | %Inh (SRC) | %Inh (SBK1; 1 µM) | %Inh (SGK2; 1 µM) | %Inh (SGK3; 1 µM) | %Inh (SGK; 1 µM) | %Inh (SIK2; 1 µM) | %Inh (SIK; 1 µM) | %Inh (SLK; 1 µM) | %Inh (SNARK; 1 µM) | %Inh (SRC; 1 µM)
COc1ccc(-c2nc3n(c2-c2ccncc2)CCC3)cc1 [SKF-104493] | – | – | – | – | – | – | – | – | 0% | – | 27% and 8% | 16% and 0% | 13% and 2% | 7% and 0% | 0% and 2% | 0% and 5% | 20% and 36% | 7% and 2% | 18% and 0%
O=c1cc(N2CCOCC2)nc2n(Cc3cccc(Cl)c3)ccn12 [GSK2296823] | 32% | 0% | 13% | 0% | 9% | 0% | 0% | 0% | 5% | 2% | – | – | – | – | – | – | – | – | –
CC(=O)Nc1n[nH]c2ncc(-c3ccccc3)cc12 [SB-548492] | 4% | 9% | 14% | 20% | 12% | 14% | 20% | 3% | 1% | 0% | – | – | – | – | – | – | – | – | –
Nc1nc(-c2ccc3c(N)n[nH]c3c2)cc(N2CCCCC2)n1 [GSK2228768] | 3% | 0% | 0% | 0% | 0% | 0% | 5% | 0% | 0% | 15% | – | – | – | – | – | – | – | – | –
Cl.O=S(=O)(c1cccc(F)c1)c1ccc(Nc2ncnc3cc(Br)sc23)cc1Cl [GSK306886] | 0% | 0% | 6% | 0% | 0% | 0% | 8% | 14% | 0% | 0% | – | – | – | – | – | – | – | – | –
CCc1nc(-c2cccc(N(C)S(=O)(=O)c3ccccc3)c2)c(-c2ccnc(Nc3ccc(N4CCN(C(C)=O)CC4)nc3)n2)s1 [GSK1645895] | 5% | 0% | 19% | 0% | 0% | 0% | 3% | 23% | 0% | 16% | – | – | – | – | – | – | – | – | –
Cc1cc(N2CCC(NS(=O)(=O)c3ccc(F)cc3)CC2)nc(Nc2cccc(C#N)c2)n1.O=C(O)C(F)(F)F [GSK1653537] | 0% | 0% | 0% | 0% | 0% | 0% | 13% | 0% | 0% | 5% | – | – | – | – | – | – | – | – | –
Nc1nc(-c2cccnc2)c(-c2ccnc3ccccc23)s1 [GW684083] | 17% | 9% | 0% | 45% | 0% | 4% | 18% | 0% | 0% | 2% | – | – | – | – | – | – | – | – | –
Cc1ccc(C)c(NC(=O)NCCNc2ccnc(Nc3ccc(F)cc3)n2)c1 [GSK1379878] | 0% | 0% | 0% | 0% | 0% | 0% | 0% | 0% | 0% | 0% | – | – | – | – | – | – | – | – | –
COC(=O)c1cccc(NC(=O)NCCNc2ccnc(Nc3ccc(F)cc3)n2)c1 [GSK1379883] | 3% | 0% | 0% | 0% | 0% | 0% | 4% | 0% | 0% | 0% | – | – | – | – | – | – | – | – | –
CNc1nccc(-c2c(-c3ccc(F)cc3)ncn2C2CCN(C)CC2)n1 [SB-222903] | 0% | 0% | 0% | 0% | 17% | 0% | 0% | 0% | 0% | 0% | – | – | – | – | – | – | – | – | –
CCn1c(-c2ccncc2)nc2cnccc21 [SB-735216] | 20% | 19% | 28% | 5% | 0% | 19% | 8% | 21% | 17% | 0% | – | – | – | – | – | – | – | – | –
CS(=O)(=O)CCNCc1ccc(-c2ccc3ncnc(Nc4ccc(OCc5ccccc5)c(Cl)c4)c3c2)o1.Cl [GW574783] | 3% | 0% | 0% | 11% | 0% | 0% | 25% | 0% | 0% | 2% | – | – | – | – | – | – | – | – | –
Nc1n[nH]c2nnc(-c3ccccc3)cc12 [SB-517389] | 10% | 0% | 19% | 0% | 0% | 0% | 0% | 0% | 2% | 0% | – | – | – | – | – | – | – | – | –
CCc1nc(-c2cccc(C)c2)c(-c2ccnc(NC(=O)c3ccccc3)c2)s1 | 5% | 17% | 0% | 13% | 0% | 25% | 0% | 0% | 19% | 5% | – | – | – | – | – | – | – | – | –
Cn1ccc2ncnc(Nc3ccc(Oc4cccc(Cl)c4)c(Cl)c3)c21 | 15% | 11% | 10% | 0% | 0% | 37% | 33% | 13% | 0% | 12% | – | – | – | – | – | – | – | – | –
FC(F)(F)c1ccc(-c2nn3ncccc3c2-c2ccnc(Nc3cccc(C(F)(F)F)c3)n2)cc1 [GW828205] | 0% | 0% | 18% | 0% | 0% | 47% | 21% | 0% | 0% | 0% | – | – | – | – | – | – | – | – | –
Nc1nccc2scc(-c3ccc4c(c3)CCN4C(=O)Cc3cc(F)ccc3F)c12 [GSK2587663] | 11% | 0% | 0% | 0% | 0% | 0% | 13% | 0% | 8% | 0% | – | – | – | – | – | – | – | – | –
